Data as given in PubChem BioAssay AID1159580 (chemical genetic matrix, 2015).
The whole screen tested about 5,500 compounds, of which about 2,000 (36%) were called active. Not shown: some 18% with an inconclusive outcome. The list shows a part of the results. Unmarked numbers belong to inactive results. Rule as the data show it: active = normalized growth mostly below about 0.91 (no sharp cut-off); inconclusive = no clear call, values can overlap the other calls; inactive = mostly above about 0.92.

Test: chemical genetic growth profiling, strain panel (AID 1159580);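 also: tested at 20 µM; growth read once vehicle control cultures reached saturation at 30 °C; 1 = growth at the plate median or of vehicle wells; lower values mean less growth of the strain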
Details: S. cerevisiae deletion strains, growth OD

## CCc1cc2c(cc1-c1csc(C/C(N)=N\O)n1)C(C)(C)CCC2(C)C
Locus YAR019C, strain CDC15, stronger effect = lower value
  normalized growth: 0.985
Locus YBL105C, strain PKC1, stronger effect = lower value
  normalized growth: 0.974
Locus YBR135W, strain CKS1, stronger effect = lower value
  normalized growth: 0.969
Locus YBR136W, strain MEC1, stronger effect = lower value
  normalized growth: 0.981
Locus YBR160W, strain CDC28, stronger effect = lower value
  normalized growth: 0.986
Locus YDL017W, strain CDC7, stronger effect = lower value
  normalized growth: 0.978
Locus YDL028C, strain MPS1, stronger effect = lower value
  normalized growth: 0.985
Locus YDL101C, strain DUN1, stronger effect = lower value
  normalized growth: 0.979
Locus YDL108W, strain KIN28, stronger effect = lower value
  normalized growth: 0.968
Locus YDL132W, strain cdc53, stronger effect = lower value
  normalized growth: 0.965
Locus YDL214C, strain PRR2, stronger effect = lower value
  normalized growth: 0.757
Locus YDR052C, strain DBF4, stronger effect = lower value
  normalized growth: 0.974
Locus YDR054C, strain cdc34, stronger effect = lower value
  normalized growth: 0.97
Locus YDR226W, strain ADK1, stronger effect = lower value
  normalized growth: 0.976
Locus YDR477W, strain SNF1, stronger effect = lower value
  normalized growth: 0.75
Locus YER123W, strain YCK3, stronger effect = lower value
  normalized growth: 0.568 (active)
Locus YER133W, strain GLC7, stronger effect = lower value
  normalized growth: 0.712 (active)
Locus YFL009W, strain cdc4, stronger effect = lower value
  normalized growth: 0.967
Locus YFL029C, strain CAK1, stronger effect = lower value
  normalized growth: 0.974
Locus YFR003C, strain YPI1, stronger effect = lower value
  normalized growth: 0.974
Locus YFR019W, strain FAB1, stronger effect = lower value
  normalized growth: 0.819
Locus YFR028C, strain CDC14, stronger effect = lower value
  normalized growth: 0.973
Locus YGR040W, strain KSS1, stronger effect = lower value
  normalized growth: 0.749
Locus YGR052W, strain FMP48, stronger effect = lower value
  normalized growth: 0.567 (active)
Locus YGR092W, strain DBF2, stronger effect = lower value
  normalized growth: 0.722
Locus YHR030C, strain SLT2, stronger effect = lower value
  normalized growth: 0.499 (active)
Locus YHR079C, strain IRE1, stronger effect = lower value
  normalized growth: 0.525
Locus YHR082C, strain KSP1, stronger effect = lower value
  normalized growth: 0.647
Locus YHR205W, strain SCH9, stronger effect = lower value
  normalized growth: 0.77
Locus YIL147C, strain SLN1, stronger effect = lower value
  normalized growth: 0.981
Locus YJL095W, strain BCK1, stronger effect = lower value
  normalized growth: 0.532
Locus YJL128C, strain PBS2, stronger effect = lower value
  normalized growth: 0.962
Locus YJL157C, strain FAR1, stronger effect = lower value
  normalized growth: 0.779
Locus YJR016C, strain ILV3, stronger effect = lower value
  normalized growth: 0.965
Locus YJR066W, strain TOR1 (second series), stronger effect = lower value
  normalized growth: 0.601 (active)
Locus YJR066W, strain TOR1, stronger effect = lower value
  normalized growth: 0.666
Locus YKL048C, strain ELM1, stronger effect = lower value
  normalized growth: 0.721 (active)
Locus YKL067W, strain YNK1, stronger effect = lower value
  normalized growth: 0.755
Locus YKL101W, strain HSL1, stronger effect = lower value
  normalized growth: 0.701 (active)
Locus YKL193C, strain SDS22, stronger effect = lower value
  normalized growth: 0.973
Locus YKL203C, strain TOR2, stronger effect = lower value
  normalized growth: 0.764
Locus YLR113W, strain HOG1, stronger effect = lower value
  normalized growth: 0.369 (active)
Locus YLR133W, strain CKI1, stronger effect = lower value
  normalized growth: 0.813
Locus YLR403W, strain SFP1, stronger effect = lower value
  normalized growth: 0.784
Locus YML070W, strain DAK1, stronger effect = lower value
  normalized growth: 0.618 (active)
Locus YMR001C, strain CDC5, stronger effect = lower value
  normalized growth: 0.969
Locus YMR205C, strain PFK2 (second series), stronger effect = lower value
  normalized growth: 0.78
Locus YMR277W, strain FCP1, stronger effect = lower value
  normalized growth: 0.963
Locus YNL006W, strain LST8, stronger effect = lower value
  normalized growth: 0.977
Locus YNL020C, strain ARK1, stronger effect = lower value
  normalized growth: 0.788
Locus YNL161W, strain CBK1, stronger effect = lower value
  normalized growth: 0.977
Locus YNL183C, strain NPR1, stronger effect = lower value
  normalized growth: 0.553 (active)
Locus YNL207W, strain RIO2, stronger effect = lower value
  normalized growth: 0.964
Locus YNL222W, strain SSU72, stronger effect = lower value
  normalized growth: 0.972
Locus YNL307C, strain MCK1 (second series), stronger effect = lower value
  normalized growth: 0.797
Locus YOL078W, strain AVO1, stronger effect = lower value
  normalized growth: 0.969
Locus YOL136C, strain PFK27, stronger effect = lower value
  normalized growth: 0.738
Locus YOR061W, strain CKA2, stronger effect = lower value
  normalized growth: 0.788
Locus YOR119C, strain RIO1, stronger effect = lower value
  normalized growth: 0.78
Locus YOR231W, strain MKK1, stronger effect = lower value
  normalized growth: 0.525 (active)
Locus YOR329C, strain SCD5, stronger effect = lower value
  normalized growth: 0.981
Locus YPL031C, strain PHO85, stronger effect = lower value
  normalized growth: 0.639 (active)
Locus YPL153C, strain RAD53, stronger effect = lower value
  normalized growth: 0.552 (active)
Locus YPL204W, strain HRR25, stronger effect = lower value
  normalized growth: 0.759
Locus YPL209C, strain IPL1, stronger effect = lower value
  normalized growth: 0.976
Locus YPL256C, strain CLN2, stronger effect = lower value
  normalized growth: 0.546 (active)
Locus YPR025C, strain CCL1, stronger effect = lower value
  normalized growth: 0.978
Locus YPR106W, strain ISR1, stronger effect = lower value
  normalized growth: 0.976
Locus YPR111W, strain DBF20, stronger effect = lower value
  normalized growth: 0.966
Strain NNK1, stronger effect = lower value
  normalized growth: 0.947
Strain TSCII, stronger effect = lower value
  normalized growth: 0.975
